Assay [1] can be described thus: NCI Yeast Anticancer Drug Screen. Data for the rad50 strain (AID 155).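 Note: 0% = growth of vehicle-only cultures of the same strain.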 As to conditions: S. cerevisiae rad50 strain growth inhibition; at 50.0 µM; hits give high values. The method in brief: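 Vehicle-treated cultures provide the reference for the growth inhibition reported for compound-exposed, repair-deficient yeast.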
A short description of assay [2]: NCI Yeast Anticancer Drug Screen. Data for the mec2-1 strain (AID 157). The note with it: S. cerevisiae mec2-1 strain, at 50.0 µM, hits give high values. An outline of the steps: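 Mutant yeast (mec2-1) grown with compound; growth inhibition relative to vehicle control reported.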
Assay [3] is described as follows: NCI Yeast Anticancer Drug Screen. Data for the sgs1 mgt1 strain (AID 161).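 Note: 0% = growth of cultures given vehicle only.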 As to conditions: S. cerevisiae sgs1 mgt1 strain, at 50.0 µM, hits give high values. An outline of the steps:
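Compounds are added to genetically altered yeast, and growth is compared with cultures given vehicle alone to give percent inhibition.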

Assay [4] can be described thus: NCI Yeast Anticancer Drug Screen. Data for the cln2 rad14 strain (AID 165).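 Note: 0% = growth equal to vehicle treated cultures.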 As to conditions: S. cerevisiae cln2 rad14 strain, at 50.0 µM, hits give high values. The method in brief: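 Readout is yeast growth inhibition versus vehicle-treated controls, using a strain with cln2 and rad14 alterations exposed to compound.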
Assay [5] in a line: NCI Yeast Anticancer Drug Screen. Data for the bub3 strain (AID 167). The note with it: S. cerevisiae bub3 mutant strain, at 50.0 µM, hits give high values. The method in brief: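 Mutant yeast screening strain plus compound; vehicle-treated cultures serve as the 0% inhibition reference.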
Assay [6] can be described thus: NCI Yeast Anticancer Drug Screen. Data for the mlh1 rad18 strain (AID 175). The note with it: S. cerevisiae mlh1 rad18 strain growth inhibition; at 50.0 µM; hits give high values. An outline of the steps:
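Genetically defined yeast (DNA repair-deficient) exposed to compounds; growth inhibition determined relative to vehicle.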

Among the data in PubChem BioAssay (NCI) are growth inhibition values, retold here.

About 79,000 compounds went through this panel and 15% of them were active in at least one assay; those are over-represented in the sample as a whole. A number with no mark means an inactive call. Active and inactive are the calls of the source. Cut-off read from the data, not from the text of the source: active = growth inhibition above about 70%; inactive = the rest.

In the case of `Nc1ccccc1SC1CC(=O)N(c2cccc(Cl)c2)C1=O` (stereo not given), the growth inhibition in assay [1] was -10.6%; in assay [2] it was -25.4%; in assay [3], -4.7%; in assay [4], -7.3%; in assay [5], -1.05%; in assay [6] it was -25.1%.
For the molecule `CN(Cc1cnc2nc(N)nc(N)c2n1)c1ccc(C(=O)NC(CCC(=O)NC(CCC(=O)O)C(=O)O)C(=O)O)cc1` (stereo not given), the growth inhibition in assay [1] was 34.7%; in assay [2], 20.6%; in assay [3] it was 32.8%; in assay [4], 13.5%; in assay [5], 33.5%; in assay [6] it was 36.2%.
Consider `COCCCNC(=O)C1C(=O)C(=O)N(CCCOC)C1=O` (stereo not given), for which the growth inhibition was -2.35% in assay [1]; -3.45% in assay [2]; -15.8% in assay [3]; 13.2% in assay [4]; -5% in assay [5]; -10.6% in assay [6].
As for `COc1cccc(C[n+]2cc([O-])on2)c1`, the growth inhibition in assay [1] is -16.1%; in assay [2], 26.1%; in assay [3], -3.3%; in assay [4] it was -27.5%; in assay [5] it was 21.1%; in assay [6], 18.4%.
Turning to `CCOc1ccc(Nc2ccc3c(O)cc(S(=O)(=O)O)cc3c2)cc1`, the growth inhibition in assay [1] was 0.9%; in assay [2], -7.35%; in assay [3], -5.75%; in assay [4], -20.4%; in assay [5], 38.5%; in assay [6] it was 12.8%.
Take `CC1(C(=O)O)C(=O)Oc2c1c1ccccc1c1ccccc21` (stereo not given): the growth inhibition in assay [1] was 15.3%; in assay [2], 10.7%; in assay [3], 0.75%; in assay [4] it was 10.8%; in assay [5], 16.3%; in assay [6], 27.5%.
With `CC(C)(C)OC(=O)NCCNC(=O)OCc1ccccc1`, the growth inhibition in assay [1] is 4.25%; in assay [2] it was -12.2%; in assay [3], -16.7%; in assay [4] it was 4.45%; in assay [5], -3.5%; in assay [6], -0.25%.
For the molecule `CCOC(=O)C(C)(C)C(=O)Nc1ccccc1`, the growth inhibition was 5.2% in assay [1]; -7.6% in assay [2]; -3.6% in assay [3]; 24.9% in assay [4]; 3.6% in assay [5]; 5.7% in assay [6].
As to `Clc1ccc(N2C(c3ccccc3)=N[C@@H](N3CCOCC3)[C@@H]2N2CCOCC2)cc1`, the growth inhibition was -13.2% in assay [1]; -15.9% in assay [2]; -9.95% in assay [3]; -30.9% in assay [4]; -1.5% in assay [5]; -4.7% in assay [6].
In the case of `O=C(c1ccccc1C(=O)N1CCCO1)N1CCCO1`, the growth inhibition was -0.45% in assay [1]; -8.3% in assay [2]; 6.9% in assay [3]; -15.8% in assay [4]; 6.15% in assay [5]; 16.9% in assay [6].
Take `Cc1cccc(C)c1NCC(=O)NN`: the growth inhibition in assay [1] is 9.5%; in assay [2] it was 6.05%; in assay [3], 0.85%; in assay [4], -22.9%; in assay [5], 5.85%; in assay [6], 8.55%.
In the case of `Clc1ccc(C2=NCCO2)cc1`, the growth inhibition in assay [1] was -23.8%; in assay [2], -32.1%; in assay [3], -5.75%; in assay [4], -11.8%; in assay [5], 4.85%; in assay [6] it was -26.3%.
Take `Cc1cc2c(cc1C)[n+](=O)c(C(=O)/C=C/c1ccc3c(c1)OCO3)c(C)n2[O-]`: the growth inhibition in assay [1] was 5.85%; in assay [2], 13.4%; in assay [3] it was 10.1%; in assay [4], 28.8%; in assay [5], 1.35%; in assay [6] it was 0.15%.
Take `Cc1cc(C(C)C)cc(C(C)C)c1`: the growth inhibition was -6.25% in assay [1]; -13.9% in assay [2]; -9.45% in assay [3]; -4% in assay [4]; -0.85% in assay [5]; 7.95% in assay [6].
As to `O=C(Nc1cccc(C(F)(F)F)c1)OCCOc1ccc(Cl)cc1`, the growth inhibition in assay [1] was 99.2% (active); in assay [2], 99.3% (active); in assay [3], 99.2% (active); in assay [4] it was 98% (active); in assay [5], 99% (active); in assay [6], 98% (active).
In the case of `OC(c1ccoc1)c1cc2ccccc2s1` (stereo not given), the growth inhibition in assay [1] is 65%; in assay [2], 23.2%; in assay [3] it was 52.5%; in assay [4], 22.2%; in assay [5] it was 21.6%; in assay [6], 36.7%.
For the molecule `Cc1cccc(/C=C/C(=O)C(C)CN(C)C)c1` (stereo not given), the growth inhibition in assay [1] is 41.4%; in assay [2], 15.6%; in assay [3], 63%; in assay [4] it was 30.4%; in assay [5], 28.6%; in assay [6] it was 39.5%.
For `CC(C)(c1ccc(O)c(Cl)c1)c1cc(Cl)c(O)c(S(=O)(=O)O)c1`, the growth inhibition in assay [1] is 10.8%; in assay [2], 4.8%; in assay [3] it was 27.2%; in assay [4] it was 22.3%; in assay [5] it was 1.15%; in assay [6], -11.2%.
Turning to `Cc1c(C(=O)CC(=O)C(=O)Nc2cccc(C(F)(F)F)c2)[n+](=O)c2ccccc2n1[O-]`, the growth inhibition in assay [1] was 45.8%; in assay [2], 43.1%; in assay [3], 28.6%; in assay [4], 14.2%; in assay [5], 38.4%; in assay [6] it was 31.6%.
As for `C1=CC2=CC=CC3c4nc5ccc6ccccc6c5nc4C(=C1)C23` (stereo not given), the growth inhibition in assay [1] was 11.4%; in assay [2], -9.3%; in assay [3], -0.9%; in assay [4], 4.25%; in assay [5], -2.55%; in assay [6], 8.75%.
